This is a sample that favours compounds with a hit; in the whole collection about 5.1% have one here.
CRFBP-R2 agonist = CRF-BP/CRF-R2 complex agonism; HEK293 CRF-R2/CRF-BP, calcium dye fluorescence (FLIPR); percent of saturating CRF peptide response; actives 0.46% (n = 350,000); activation, % at 13.2 µM; AID 588473;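 active means activation of at least 50%, plus an integration ratio under a set limit after plate pattern correction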
TMEM16A inh = inhibitors of mouse TMEM16A calcium-activated chloride channel | Q8BHY3 | HEK293 TMEM16A/YFP iodide influx fluorescence, ionomycin | normalized B-score (activity score, 25-100; higher = stronger inhibition) at 10 µM | actives 1.2% (n = 310,000) | AID 588511;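 active means ratio plate-corrected score three or more library SD toward inhibition, starting fluorescence score within five deviations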;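 further: score derived from kinetic fluorescence span divided by baseline fluorescence per well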
Target sequence (Q8BHY3 whole entry, looked up): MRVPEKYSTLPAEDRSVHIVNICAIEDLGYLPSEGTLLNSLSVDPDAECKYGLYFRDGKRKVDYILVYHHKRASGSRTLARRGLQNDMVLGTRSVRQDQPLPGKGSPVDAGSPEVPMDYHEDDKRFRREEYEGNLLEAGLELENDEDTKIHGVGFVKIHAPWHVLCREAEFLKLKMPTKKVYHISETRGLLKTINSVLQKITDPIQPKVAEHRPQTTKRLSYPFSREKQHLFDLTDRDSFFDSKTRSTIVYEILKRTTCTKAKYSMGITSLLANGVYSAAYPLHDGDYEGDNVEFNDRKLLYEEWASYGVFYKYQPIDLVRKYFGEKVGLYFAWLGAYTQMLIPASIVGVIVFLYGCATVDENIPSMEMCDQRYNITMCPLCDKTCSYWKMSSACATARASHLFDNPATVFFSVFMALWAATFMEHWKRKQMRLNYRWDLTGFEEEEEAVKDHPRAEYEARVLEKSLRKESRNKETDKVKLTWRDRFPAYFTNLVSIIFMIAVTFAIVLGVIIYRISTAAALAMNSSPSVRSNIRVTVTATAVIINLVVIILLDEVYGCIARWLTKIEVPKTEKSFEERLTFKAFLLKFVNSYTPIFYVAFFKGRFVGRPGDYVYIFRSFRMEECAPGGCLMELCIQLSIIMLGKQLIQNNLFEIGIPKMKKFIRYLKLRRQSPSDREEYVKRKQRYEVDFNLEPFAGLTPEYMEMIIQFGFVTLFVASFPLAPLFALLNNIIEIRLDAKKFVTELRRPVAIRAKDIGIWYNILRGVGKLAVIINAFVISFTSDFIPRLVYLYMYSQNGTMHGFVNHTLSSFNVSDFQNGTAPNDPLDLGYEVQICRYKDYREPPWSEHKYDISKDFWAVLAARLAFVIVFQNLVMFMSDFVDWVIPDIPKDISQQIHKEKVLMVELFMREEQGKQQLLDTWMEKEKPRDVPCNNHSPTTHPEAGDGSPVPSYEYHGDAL
CRFR2-BP antag = antagonists of CRF-binding protein/CRF-R2 receptor complex; HEK293 CRF-R2/CRF-BP, CRF-induced calcium fluorescence; actives 0.59% (n = 350,000); AID 588475; inhibition, % at 11.8 µM;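 active means inhibition of the ligand-induced calcium signal above about 50% at the single tested concentration, limit read from the data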
MPTP inh = permeability transition pore inhibition | isolated mouse mitochondria, Ca2+ swelling absorbance, 30 min | actives 1.4% (n = 360,000) | inhibition, % at 10 µM | AID 602449;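 active means inhibition of 50% or more, scaled per plate between neutral and stimulator controls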
NR3A LBD binder = NR3A (human) ligand-binding domain modulation; NR3A LBD differential scanning fluorimetry, Tm shift; 0% = protein alone, 100% = glycine-bound protein; actives 2.5% (n = 340,000); Tm shift relative to glycine control, % at 25 µM; AID 1259313;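 active means melting temperature shift of at least 10% of the positive control shift, at one fixed dose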
ANO1 activ = activates or potentiates the mouse TMEM16A chloride channel | actives 0.3% (n = 340,000) | B-score at 10 µM | HEK293 TMEM16A/YFP-H148Q/I152L, iodide quench fluorescence; hits give low values | Q8BHY3;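 active means fluorescence-ratio B-score plate-corrected deviation score at least 3 library SD below zero, with starting fluorescence score within 5 deviations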;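 further: channel opened by trigger with iodide after compound preincubation; score built on the fluorescence ratio of max minus min over baseline; more negative score means more quench and so TMEM16A activation or potentiation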
Of the large screens only hits and unclear results are named; the others gave an inactive call.

CN(C)c1ncc(C2=C(Cl)C(=O)C(N3CCCC3)=C(Cl)C2=O)s1	TMEM16A inh 100
O=C(Nc1cc(Cl)ccc1O)c1cc2n(n1)C(C(F)(F)F)CC(c1ccc3c(c1)OCO3)N2 (stereo not drawn)	NR3A LBD binder 23
CCN(C(=O)COC(=O)c1cnc(C)cn1)C1CCS(=O)(=O)C1 (stereo not drawn)	none
Cc1ccc(Cl)cc1N1CCN(C(=O)CNC(=O)c2ccc(Br)o2)CC1	none (no result: TMEM16A inh)
Cc1cc([N+](=O)[O-])ccc1P(=O)(O)c1ccc([N+](=O)[O-])cc1C	NR3A LBD binder 15 (no result: TMEM16A inh)
COc1ccc(C2C(C#N)=C(C)NC3=C2C(=O)c2ccccc23)cc1 (stereo not drawn)	none
COc1ccc(Cc2nc(C(=O)NCc3ccccc3OC)cs2)cc1	none
O=C(/C=C\c1cn(-c2ccccc2)nc1-c1ccccc1)Nc1nccs1	NR3A LBD binder 27.5
Fc1ccc(OCCCCCn2ccnc2)cc1	CRFR2-BP antag 55
O=C(Cc1ccc(Br)cc1)NNC(=O)c1cccs1	none (no result: TMEM16A inh)
O=C(CSc1ccc2ccccc2n1)NCCCN1CCCC1=O	none (no result: TMEM16A inh)
Cc1c(C(=O)O)sc(S(=O)(=O)N2CCN(C(=O)Cc3ccc(F)cc3)CC2)c1C(=O)O	CRFR2-BP antag 52 (no result: TMEM16A inh)
COC(=O)C1CCN(C(=O)c2cc(-c3ccco3)nc3ccccc23)CC1	none (no result: TMEM16A inh)
CS(=O)(=O)c1nsc2nc(=O)c(/C=C3\C=Nc4ccccc43)c(N)n12	NR3A LBD binder 38.7
COc1ccc2[nH]cc(/C=C/C(=O)c3ccccc3)c2c1	NR3A LBD binder 29
CCCOc1ccc(C(=O)NNC(=S)NC(=O)c2ccccc2[N+](=O)[O-])cc1	none
Cc1cccc(NC(=O)COc2ccc(/C=C\c3[nH]c(=O)[nH]c(=O)c3[N+](=O)[O-])cc2)c1	NR3A LBD binder 10
O=C(CCNC(=O)C1CCN(S(=O)(=O)c2ccccc2)CC1)NCc1ccc(Cl)c(Cl)c1	none
O=C(OCc1cccc([N+](=O)[O-])c1)c1ccc[nH]c1=O	none
C=CCn1c(=O)/c(=C/c2ccc(O)cc2)s/c1=C(/C#N)c1nnc2n1CCCCC2	none
Cc1cccc(-c2cc3nc(-c4ccccc4)cc(=O)n3[nH]2)c1	none
COc1ccc(-n2ccc(-c3nn(-c4cccc(C(F)(F)F)c4)ccc3=O)n2)cc1	ANO1 activ -43
Nc1ccc2c(c1)C(=O)C(=O)c1ccccc1-2	TMEM16A inh 25
CCNC(=O)C1(C)CCCN(C(=O)c2cc(OC)ccc2Br)C1 (stereo not drawn)	none (no result: CRFBP-R2 agonist, TMEM16A inh, CRFR2-BP antag, NR3A LBD binder, ANO1 activ)
COc1ccccc1N=Cc1c(C)[nH]n(-c2ccc(C)cc2C)c1=O	none
Cc1ccccc1C(=O)N1CCC(C(=O)Nc2ccccc2N2CCCC2)CC1	none
COc1cc(SSc2cc(OC)cc([N+](=O)[O-])c2N)c(N)c([N+](=O)[O-])c1	NR3A LBD binder 37.3
CCN(CC)S(=O)(=O)c1cc(OC)c(C)cc1C	CRFR2-BP antag 69
CCN(CC)CCn1c2c(c(SCC(=O)Nc3nc4ccccc4s3)nc1=O)CCC2	none
Cc1cc(NN)nc2ccc(Cl)cc12	NR3A LBD binder 12
Cc1nn(-c2ccccc2)c(C)c1NC(=O)COC(=O)c1ccccc1OC(F)F	CRFR2-BP antag 58
COc1ccc(C(=O)OCC(=O)c2c[nH]c3ccccc23)c(OC)c1	none (no result: TMEM16A inh)
NS(=O)(=O)c1ccc(CCNC(=O)C2CCN(S(=O)(=O)c3ccc(Br)s3)CC2)cc1	NR3A LBD binder 12.8
O=C(O)CCC(=O)NCCn1c(-c2ccccc2)csc1=Nc1ccccc1	none
CCn1c(-c2ccc(-c3ccccc3)cc2)c[nH]c1=S	none
COc1ccc(/C=N/NC(=O)c2[nH]c3ccc(C)cc3c2-c2ccccc2)c(C(=O)O)c1OC	none
Cc1cccc(NC(=O)CN2CCN(C(=O)CN3C(=O)NC4(CCCCC4C)C3=O)CC2)c1C (stereo not drawn)	none (no result: TMEM16A inh)
CCOc1ccc(Br)cc1C1=CC(=O)C[C@H](c2ccc(OC)cc2)C1	CRFBP-R2 agonist 163.3, NR3A LBD binder 15.7 (no result: TMEM16A inh)

Assay outcomes from PubChem BioAssay.
